± gives the standard deviation of the averaged measurements.

The subject of this test is IL-6-GFP PC-9GR. The experiment in a line: cell viability (CCK-8 OD) relative to DMSO control (fraction of control); higher = more viable cells. Conditions: compound concentration: 10 uM; treatment time: 48 h. The method in brief:
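PC-9 and PC-9GR lung cancer cells expressing lentiviral IL-6-GFP were plated at 3000 cells/well in 96-well plates and treated for 48 h with each library compound at a final 10 μM. Viability was determined by CCK-8 absorbance as a ratio of each well's optical density to the vehicle control well.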
Turning to `CC(C)C12OC1C1OC13C1(C)CCC4=C(COC4=O)C1CC1OC13C2O` (configuration not stated) [Triptolide (PG490)], the cell viability was 0.466 ± 0.21.

In the case of `CC(C)(C)NCC(O)c1ccccc1Cl.Cl` (configuration not stated) [Tulobuterol hydrochloride], the cell viability is 1.07 ± 0.17.

Regarding `NC(Cc1ccc(N(CCCl)CCCl)cc1)C(=O)O` (configuration not stated) [Melphalan], the cell viability worked out at 0.78 ± 0.037.

On to `O=P1(NCCCl)OCCCN1CCCl` (configuration not stated) [Ifosfamide], for which the cell viability was determined as 1.15 ± 0.092.

`Cc1c(N)nc(C(CC(N)=O)NCC(N)C(N)=O)nc1C(=O)NC(C(=O)NC(C)C(O)C(C)C(=O)NC(C(=O)NCCc1nc(-c2nc(C(=O)NCCC[S+](C)C)cs2)cs1)C(C)O)C(OC1OC(CO)C(O)C(O)C1OC1OC(CO)C(O)C(OC(N)=O)C1O)c1c[nH]cn1.O=S(=O)([O-])O` (configuration not stated) [Bleomycin sulfate]: the cell viability amounted to 0.653 ± 0.13.

`Cc1cccc(C(C)c2c[nH]cn2)c1C.Cl` (configuration not stated) [Medetomidine HCl] displayed a cell viability of 1.25 ± 0.37.

With `O=C(O)CCCc1ccc(N(CCCl)CCCl)cc1` [Chloroambucil], the cell viability was 0.937 ± 0.15.

As to `COc1cc2c(c(OC)c1OC)-c1ccc(OC)c(=O)cc1C(NC(C)=O)CC2` (configuration not stated) [Colchicine], the cell viability worked out at 0.584 ± 0.1.

`O=C(O)c1nn(Cc2ccc(Cl)cc2Cl)c2ccccc12` [Lonidamine] showed a cell viability of 1.29 ± 0.1.

`O=C(O)C1C2CCC(O2)C1C(=O)[O][Na]` (configuration not stated) [Sodium Demethylcantharidate] registered a cell viability of 1.12 ± 0.29.

For `CC1CCC2N(C1)CC1C3CC4C(CC(O)C5CC(O)CCC54C)C3CCC1C2(C)O` (configuration not stated) [Peimine], the cell viability is 1.12 ± 0.26.

`COC1=CC2C3Cc4ccc(OC)c(O)c4C2(CCN3C)CC1=O.Cl` (configuration not stated) [Sinomenine hydrochloride] came in with a cell viability of 1.33 ± 0.43.

`c1ccc2c(c1)Sc1ccccc1N2CC1CN2CCC1CC2` (configuration not stated) [Mequitazine] yielded a cell viability of 0.705 ± 0.19.

In turn, `CCC1(O)C(=O)OCc2c1cc1n(c2=O)Cc2c-1nc1ccccc1c2CCNC(C)C.Cl` (configuration not stated) [Belotecan (CKD-602) hydrochloride] returned a cell viability of 0.322 ± 0.15.

`CC(C)C12OC1C1OC13C1(C)CCC4=C(COC4=O)C1CC1OC13C2=O` (configuration not stated) [Triptonide]: the cell viability turned out to be 0.403 ± 0.18.

For the compound `CCC1(O)C(=O)OCc2c1cc1n(c2=O)Cc2cc3ccccc3nc2-1` (configuration not stated) [Camptothecin], the cell viability came to 0.807 ± 0.36.

In turn, `CC1CC(=O)CC2CCC3C4CCC(O)C4(C)CCC3C12C` (configuration not stated) [Mesterolone] returned a cell viability of 1.26 ± 0.32.

The compound `C=CCN1CC(C(=O)N(CCCN(C)C)C(=O)NCC)CC2c3cccc4[nH]cc(c34)CC21` (configuration not stated) [Cabergoline] displayed a cell viability of 0.968 ± 0.23.

The compound `Cn1cc(C2=C(c3cn(C4CCN(Cc5ccccn5)CC4)c4ccccc34)C(=O)NC2=O)c2ccccc21` yielded a cell viability of 1.09 ± 0.062.

Consider `CC12CCC3C(CCC4=C(O)C(=O)CCC43C)C1CCC2=O` (configuration not stated) [Formestane], for which the cell viability was 1.4 ± 0.13.

Consider `CN(C)NC(=O)CCC(=O)O` [Daminozide], for which the cell viability turned out to be 1.09 ± 0.18.

Take `CC(C)[N+](C)(CCC(C(N)=O)(c1ccccc1)c1ccccc1)C(C)C.[I-]` [Isopropamide Iodide]: the cell viability worked out at 0.876 ± 0.069.

For `CCC1=CC2CN3CCc4c([nH]c5ccccc45)C(C(=O)OC)(C2)C13` (configuration not stated) [Catharanthine], the cell viability is 1.02 ± 0.093.

`CC12CCC3c4ccc(OC(=O)N(CCCl)CCCl)cc4CCC3C1CCC2OP(=O)([O-])[O-].[Na+].[Na+]` (configuration not stated) [Estramustine phosphate sodium]: the cell viability is 0.645 ± 0.29.

The compound `Cl.Cn1c(CCCC(=O)O)nc2cc(N(CCCl)CCCl)ccc21` [Bendamustine HCl] showed a cell viability of 1.26 ± 0.066.

On to `COC1=CC2C3Cc4ccc(OC)c(O)c4C2(CCN3C)CC1=O` (configuration not stated) [Sinomenine], for which the cell viability is 1.31 ± 0.18.

In turn, `COc1cc2c(cc1O)CC1c3c(cc(O)c(OC)c3-2)CCN1C` (configuration not stated) [Boldine] registered a cell viability of 0.922 ± 0.2.

`Cn1c(CCCC(=O)O)nc2cc(N(CCCl)CCCl)ccc21` [Bendamustine] gave a cell viability of 1.02 ± 0.09.

Compound `COc1cc(C2c3cc4c(cc3C(O)C3COC(=O)C23)OCO4)cc(OC)c1OC` (configuration not stated) [Picropodophyllin (PPP)] showed a cell viability of 0.668 ± 0.27.

`O=c1c2ccccc2[se]n1-c1ccccc1` [Ebselen]: the cell viability came to 0.788 ± 0.063.

For the compound `COC(=O)CC(O)(CCC(C)(C)O)C(=O)OC1C(OC)=CC23CCCN2CCc2cc4c(cc2C13)OCO4` (configuration not stated) [Harringtonine], the cell viability came out at 0.245 ± 0.14.

In turn, `O.O=P1(N(CCCl)CCCl)NCCCO1` (configuration not stated) [Cyclophosphamide Monohydrate] registered a cell viability of 1.16 ± 0.065.

Source of the values: the supplement of paper PMC8866396.
